# PubChem BioAssay (EPA / NIEHS)
# Records with an inconclusive call do not appear. Activity calls are given as the source filed them. How the source made its calls: active means hit-call score of the fitted dose curve at least 0.9, where 1 is the maximum; inconclusive means response in the unintended direction; inactive means score below 0.9.
# Experiments:
# [1] = biological target: human Ephrin type-B Receptor 1 (EphB1), EPHB1 (gene 2047) (UniProt P54762); assay: NVS_ENZ_hEphB1: NovaScreen (NVS) Enzymatic Assay for human Ephrin type-B Receptor 1 (EphB1) (AID 2283154)
# How it was run: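 Recombinant EphB1 activity read by fluorescence after mobility-shift separation of product from substrate, 1 h post-dosing. Compounds screened in duplicate at 25 uM; inhibition scored as signal loss relative to DMSO.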
# [2] = biological target: human Esterase Plasma (ES), BCHE (gene 590) (UniProt P06276); assay: NVS_ENZ_hES: NovaScreen (NVS) Enzymatic Assay for human Esterase Plasma (ES) (AID 2283157)
# How it was run: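 Primary single-concentration screen at 25 uM in duplicate, then concentration-response to a 50 uM top dose. Human plasma esterase activity detected colorimetrically after 0.25 h incubation, with DMSO as baseline.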
# [3] = biological target: human Caspase 5 (CASP5), CASP5 (gene 838) (UniProt P51878); assay: NVS_ENZ_hCASP5: NovaScreen (NVS) Enzymatic Assay for human Caspase 5 (CASP5) (AID 2283137)
# How it was run: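 Caspase 5 enzyme activity, detected as fluorescence signal loss, is measured in a biochemical format using E. coli-expressed protein. Reading occurs 2 hours post-dosing. Screening runs at 25 uM, with confirmed actives titrated to 50 uM maximum.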
# [4] = biological target: Caspase-3 (Homo sapiens) (UniProt P42574); assay: NVS_ENZ_hCASP3: NovaScreen (NVS) Enzymatic Assay for human Caspase 3 (CASP3) (AID 2283139)
# How it was run: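 Single-concentration screening at 25 uM in duplicate, with concentration-response follow-up to a 50 uM maximum for chemicals passing the threshold. Caspase-3 (human, E. coli-expressed) activity was read as substrate fluorescence after 1 h, with loss of signal relative to DMSO.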
# [5] = biological target: human Caspase 8 (CASP8), CASP8 (gene 841) (UniProt Q14790); assay: NVS_ENZ_hCASP8: NovaScreen (NVS) Enzymatic Assay for human Caspase 8 (CASP8) (AID 2283146)
# How it was run: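 The primary screen tested compounds in duplicate at a single 25 uM concentration, with actives followed up in concentration series. Activity of recombinant (E. coli) protease was measured by fluorescence 1 h post-dose, as signal loss against DMSO.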
# [6] = biological target: human Elastase, ELANE (gene 1991) (UniProt P08246); assay: NVS_ENZ_hElastase: NovaScreen (NVS) Enzymatic Assay for human Elastase (AID 2283153)
# How it was run: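 Concentration-response to 50 uM max, run singly for chemicals passing a threshold (e.g., 30% inhibition) in a duplicate 25 uM single-point screen. Neutrophil-derived human elastase, absorbance read-out of enzyme activity at 1.5 h; DMSO baseline.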
# [7] = biological target: Histone deacetylase 3 (Homo sapiens) (UniProt O15379); assay: NVS_ENZ_hHDAC3: NovaScreen (NVS) Enzymatic Assay for human Histone Deacetylase 3 (HDAC3) (AID 2283163)
# How it was run: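 Cell-free enzyme format: loss of fluorescent product after mobility-shift separation, 1 h incubation, recombinant human HDAC3. Single 25 uM duplicate screen first, then concentration series to a 50 uM top for hits; DMSO as baseline.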
# [8] = biological target: human Dual Specificity Protein Phosphatase 3 (DUSP3), DUSP3 (gene 1845) (UniProt P51452); assay: NVS_ENZ_hDUSP3: NovaScreen (NVS) Enzymatic Assay for human Dual Specificity Protein Phosphatase 3 (DUSP3) (AID 2283152);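 further: phosphatase activity of recombinant human DUSP3 on a fluorogenic substrate without cells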
# How it was run: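 Cell-free fluorescence-intensity enzyme activity assay with recombinant protein and substrate; loss of signal fitted relative to DMSO baseline. Primary screen in duplicate at 25 uM, actives then run in concentration series; measured 0 h after dosing.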
# [9] = biological target: human Ephrin type-A Receptor 1 (EphA1), EPHA1 (gene 2041) (UniProt P21709); assay: NVS_ENZ_hEphA1: NovaScreen (NVS) Enzymatic Assay for human Ephrin type-A Receptor 1 (EphA1) (AID 2283158);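 further: activity is signal loss versus DMSO meaning EphA1 kinase inhibition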
# How it was run: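 Cell-free kinase activity with recombinant protein, 1 hour after dosing; product separated by electrophoretic mobility shift, fluorescence read. Primary screen at 25 uM in duplicate; hits run as concentration-response up to 50 uM, relative to DMSO.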
# [10] = biological target: human Casein Kinase 1-delta (CK1D), CSNK1D (gene 1453) (UniProt P48730); assay: NVS_ENZ_hCK1D: NovaScreen (NVS) Enzymatic Assay for human Casein Kinase 1-delta (CK1D) (AID 2283148)
# How it was run: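 Recombinant human CK1-delta, cell-free; fluorescent substrate with electrophoretic mobility-shift separation of product, read 1 h after dosing. Single 25 uM duplicate screen, then concentration-response up to 50 uM; loss of signal vs DMSO.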
# [11] = biological target: human Colony Stimulating Factor 1 Receptor (CSF1R), CSF1R (gene 1436) (UniProt P07333); assay: NVS_ENZ_hCSF1R: NovaScreen (NVS) Enzymatic Assay for human Colony Stimulating Factor 1 Receptor (CSF1R) (AID 2283150)
# How it was run: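 Compounds screened in duplicate at 25 uM, then concentration-response (top 50 uM) for those passing threshold such as 30% inhibition; recombinant CSF1R activity measured 1 h post-dosing via fluorescent substrate/product mobility-shift separation, loss of signal versus DMSO.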
# [12] = biological target: human AKT serine/threonine Kinase 1 (AKT1), AKT1 (gene 207) (UniProt P31749); assay: NVS_ENZ_hAKT1: NovaScreen (NVS) Enzymatic Assay for human AKT serine/threonine Kinase 1 (AKT1) (AID 2283138)
# How it was run: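 A biochemical assay with recombinant enzyme and specific substrate, read by fluorescence intensity with mobility-shift separation 1 hour after dosing. Actives from 25 uM duplicate screening were titrated up to 50 uM against DMSO baseline.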
# [13] = biological target: human Casein Kinase 2- alpha 2 beta 2 (CK2a2b2), CSNK2A1 (gene 1457) (UniProt P68400); assay: NVS_ENZ_hCK2a2b2: NovaScreen (NVS) Enzymatic Assay for human Casein Kinase 2- alpha 2 beta 2 (CK2a2b2) (AID 2283147)
# How it was run: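 Compounds were first screened in duplicate at 25 uM, and those passing the threshold were re-tested in concentration series up to a 50 uM maximum. Kinase activity of recombinant human CK2 α2β2 was measured 1 h after dosing by fluorescent substrate/product mobility-shift separation.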
# [14] = biological target: human FYN Proto-Oncogene, Src family Tyrosine Kinase (Fyn), FYN (gene 2534) (UniProt P06241); assay: NVS_ENZ_hFyn: NovaScreen (NVS) Enzymatic Assay for human FYN Proto-Oncogene, Src family Tyrosine Kinase (Fyn) (AID 2283161)
# How it was run: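 Cell-free kinase activity read by fluorescence after mobility-shift separation of substrate and product, 1 h post-dose. Initial single concentration 25 uM in duplicate, then concentration-response follow-up; DMSO baseline.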
# [15] = biological target: Glycogen synthase kinase-3 beta (Homo sapiens) (UniProt P49841); assay: NVS_ENZ_hGSK3b: NovaScreen (NVS) Enzymatic Assay for human Glycogen Synthase Kinase-3 beta (GSK3b) (AID 2283165)
# How it was run: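 Recombinant enzyme with specific fluorescent substrate, 1 h, product separated by electrophoretic mobility shift. Primary duplicate screen at 25 uM; actives (e.g. 30% inhibition) followed in singleton concentration-response to 50 uM. Signal loss fitted versus DMSO.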
# [16] = biological target: human Janus Kinase 2 (Jak2), JAK2 (gene 3717) (UniProt O60674); assay: NVS_ENZ_hJak2: NovaScreen (NVS) Enzymatic Assay for human Janus Kinase 2 (Jak2) (AID 2283169)
# How it was run: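 Single-point duplicate screen at 25 uM, with hits run in concentration series to a 50 uM top dose. Substrate-product separation by mobility shift with fluorescence detection, 1 h post-dosing; DMSO baseline.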
# [17] = biological target: human AKT serine/threonine Kinase 2 (AKT2), AKT2 (gene 208) (UniProt P31751); assay: NVS_ENZ_hAKT2: NovaScreen (NVS) Enzymatic Assay for human AKT serine/threonine Kinase 2 (AKT2) (AID 2283141)
# How it was run: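 Cell-free fluorescence/electrophoretic mobility shift readout of recombinant human AKT2 activity, 1 h after chemical dosing. Duplicate primary screen at 25 uM, then singleton concentration-response up to 50 uM; loss of signal versus DMSO baseline.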
# [18] = biological target: CDK2 (gene 1017) (UniProt P24941); assay: NVS_ENZ_hCDK2: NovaScreen (NVS) Enzymatic Assay for human Cyclin-Cependent Kinase 2 (CDK2) (AID 2283144)
# How it was run: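 Compounds screened in duplicate at 25 uM, then in singleton concentration-response to a maximum of 50 uM, against recombinant CDK2; kinase activity read 1 hr after dosing by fluorescence with mobility-shift separation of substrate and product.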
# [19] = biological target: human Insulin Receptor (InsR), INSR (gene 3643) (UniProt P06213); assay: NVS_ENZ_hInsR: NovaScreen (NVS) Enzymatic Assay for human Insulin Receptor (InsR) (AID 2283168)
# How it was run: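 Cell-free enzyme assay read 1 h post-dose by fluorescence after substrate/product mobility-shift separation. Duplicate 25 uM primary screen, then singleton concentration-response up to 50 uM for compounds passing threshold; loss of signal vs DMSO.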
# [20] = biological target: human Caspase 4 (CASP4), CASP4 (gene 837) (UniProt P49662); assay: NVS_ENZ_hCASP4: NovaScreen (NVS) Enzymatic Assay for human Caspase 4 (CASP4) (AID 2283143)
# How it was run: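 Compounds were first tested in duplicate at 25 uM, and hits were titrated singly to a 50 uM maximum. Recombinant protease from E. coli was read by fluorescence 2 h post-dose, and activity loss was fitted against the DMSO baseline.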
# human Ephrin type-A Receptor 1 (EphA1), EPHA1 (gene 2041), sequence (P21709 whole entry, looked up): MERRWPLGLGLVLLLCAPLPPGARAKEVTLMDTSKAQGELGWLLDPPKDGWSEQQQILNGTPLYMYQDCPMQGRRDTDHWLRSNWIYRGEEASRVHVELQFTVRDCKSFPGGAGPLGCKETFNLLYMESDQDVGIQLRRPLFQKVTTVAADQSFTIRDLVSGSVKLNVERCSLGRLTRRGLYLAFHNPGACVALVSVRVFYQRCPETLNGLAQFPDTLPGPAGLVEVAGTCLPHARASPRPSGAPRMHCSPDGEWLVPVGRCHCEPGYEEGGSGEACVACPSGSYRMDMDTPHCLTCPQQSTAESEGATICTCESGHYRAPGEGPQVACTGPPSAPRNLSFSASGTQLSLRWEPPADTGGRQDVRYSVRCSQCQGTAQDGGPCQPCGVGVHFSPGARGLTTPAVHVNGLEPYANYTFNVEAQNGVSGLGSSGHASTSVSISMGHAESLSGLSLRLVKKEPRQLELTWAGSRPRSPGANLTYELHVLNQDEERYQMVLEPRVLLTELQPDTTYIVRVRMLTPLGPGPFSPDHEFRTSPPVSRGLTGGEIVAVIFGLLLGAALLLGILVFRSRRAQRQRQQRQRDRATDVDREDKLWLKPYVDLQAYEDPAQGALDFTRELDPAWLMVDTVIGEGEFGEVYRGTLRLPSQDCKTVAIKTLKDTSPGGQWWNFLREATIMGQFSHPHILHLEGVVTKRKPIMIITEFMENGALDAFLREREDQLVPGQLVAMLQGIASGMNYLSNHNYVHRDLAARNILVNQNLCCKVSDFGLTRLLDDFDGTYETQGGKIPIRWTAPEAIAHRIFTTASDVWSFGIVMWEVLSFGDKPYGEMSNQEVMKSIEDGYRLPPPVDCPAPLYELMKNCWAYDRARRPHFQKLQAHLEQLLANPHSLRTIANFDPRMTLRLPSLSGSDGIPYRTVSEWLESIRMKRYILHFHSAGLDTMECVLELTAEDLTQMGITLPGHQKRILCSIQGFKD
# human Caspase 8 (CASP8), CASP8 (gene 841), sequence (Q14790 whole entry, looked up): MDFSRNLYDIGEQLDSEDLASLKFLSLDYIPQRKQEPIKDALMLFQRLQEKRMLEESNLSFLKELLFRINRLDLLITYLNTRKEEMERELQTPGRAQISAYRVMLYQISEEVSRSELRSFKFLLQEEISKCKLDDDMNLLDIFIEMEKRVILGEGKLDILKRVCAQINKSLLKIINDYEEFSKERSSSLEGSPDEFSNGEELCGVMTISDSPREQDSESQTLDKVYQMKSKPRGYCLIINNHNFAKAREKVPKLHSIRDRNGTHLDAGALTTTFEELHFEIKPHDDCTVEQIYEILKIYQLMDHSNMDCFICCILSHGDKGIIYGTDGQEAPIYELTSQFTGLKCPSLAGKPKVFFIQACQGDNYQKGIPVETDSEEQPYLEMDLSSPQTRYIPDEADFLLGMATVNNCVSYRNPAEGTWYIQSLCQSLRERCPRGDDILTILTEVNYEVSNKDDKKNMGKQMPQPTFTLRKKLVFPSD
# human Casein Kinase 1-delta (CK1D), CSNK1D (gene 1453), sequence (P48730 whole entry, looked up): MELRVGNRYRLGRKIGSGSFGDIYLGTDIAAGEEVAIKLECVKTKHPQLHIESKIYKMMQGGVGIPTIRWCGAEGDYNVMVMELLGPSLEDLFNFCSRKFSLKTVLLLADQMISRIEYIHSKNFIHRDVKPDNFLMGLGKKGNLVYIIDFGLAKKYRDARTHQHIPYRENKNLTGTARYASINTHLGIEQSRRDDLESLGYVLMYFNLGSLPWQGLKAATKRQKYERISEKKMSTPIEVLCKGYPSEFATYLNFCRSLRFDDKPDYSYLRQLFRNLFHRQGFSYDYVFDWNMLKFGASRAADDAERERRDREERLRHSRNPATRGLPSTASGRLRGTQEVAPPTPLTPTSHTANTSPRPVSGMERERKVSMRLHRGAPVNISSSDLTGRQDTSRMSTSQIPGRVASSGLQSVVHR
# human AKT serine/threonine Kinase 1 (AKT1), AKT1 (gene 207), sequence (P31749 whole entry, looked up): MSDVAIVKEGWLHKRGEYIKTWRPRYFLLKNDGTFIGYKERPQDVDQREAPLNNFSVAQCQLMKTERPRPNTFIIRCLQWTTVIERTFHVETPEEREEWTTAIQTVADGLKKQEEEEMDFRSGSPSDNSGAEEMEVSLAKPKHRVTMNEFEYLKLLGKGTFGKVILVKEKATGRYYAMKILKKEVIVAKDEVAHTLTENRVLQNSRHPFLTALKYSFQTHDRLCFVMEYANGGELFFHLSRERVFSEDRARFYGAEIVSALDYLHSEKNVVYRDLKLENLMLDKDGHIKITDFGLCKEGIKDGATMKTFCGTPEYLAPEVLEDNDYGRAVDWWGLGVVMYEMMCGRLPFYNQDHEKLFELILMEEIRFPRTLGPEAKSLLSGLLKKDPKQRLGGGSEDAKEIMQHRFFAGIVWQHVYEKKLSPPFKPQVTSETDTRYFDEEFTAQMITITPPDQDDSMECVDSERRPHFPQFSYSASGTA
# Histone deacetylase 3 (Homo sapiens), sequence (O15379 whole entry, looked up): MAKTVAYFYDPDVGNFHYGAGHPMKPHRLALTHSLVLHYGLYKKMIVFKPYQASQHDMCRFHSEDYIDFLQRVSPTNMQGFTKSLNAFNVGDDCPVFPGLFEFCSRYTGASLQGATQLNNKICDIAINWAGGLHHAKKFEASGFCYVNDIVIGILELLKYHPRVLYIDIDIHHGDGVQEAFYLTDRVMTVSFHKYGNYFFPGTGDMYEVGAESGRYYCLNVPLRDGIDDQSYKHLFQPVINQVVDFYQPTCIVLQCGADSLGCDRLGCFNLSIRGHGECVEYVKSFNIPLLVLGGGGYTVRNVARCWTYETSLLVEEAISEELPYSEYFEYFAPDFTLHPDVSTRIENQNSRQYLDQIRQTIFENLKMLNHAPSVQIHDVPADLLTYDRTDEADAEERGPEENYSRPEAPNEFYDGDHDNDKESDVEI
# human Colony Stimulating Factor 1 Receptor (CSF1R), CSF1R (gene 1436), sequence (P07333 whole entry, looked up): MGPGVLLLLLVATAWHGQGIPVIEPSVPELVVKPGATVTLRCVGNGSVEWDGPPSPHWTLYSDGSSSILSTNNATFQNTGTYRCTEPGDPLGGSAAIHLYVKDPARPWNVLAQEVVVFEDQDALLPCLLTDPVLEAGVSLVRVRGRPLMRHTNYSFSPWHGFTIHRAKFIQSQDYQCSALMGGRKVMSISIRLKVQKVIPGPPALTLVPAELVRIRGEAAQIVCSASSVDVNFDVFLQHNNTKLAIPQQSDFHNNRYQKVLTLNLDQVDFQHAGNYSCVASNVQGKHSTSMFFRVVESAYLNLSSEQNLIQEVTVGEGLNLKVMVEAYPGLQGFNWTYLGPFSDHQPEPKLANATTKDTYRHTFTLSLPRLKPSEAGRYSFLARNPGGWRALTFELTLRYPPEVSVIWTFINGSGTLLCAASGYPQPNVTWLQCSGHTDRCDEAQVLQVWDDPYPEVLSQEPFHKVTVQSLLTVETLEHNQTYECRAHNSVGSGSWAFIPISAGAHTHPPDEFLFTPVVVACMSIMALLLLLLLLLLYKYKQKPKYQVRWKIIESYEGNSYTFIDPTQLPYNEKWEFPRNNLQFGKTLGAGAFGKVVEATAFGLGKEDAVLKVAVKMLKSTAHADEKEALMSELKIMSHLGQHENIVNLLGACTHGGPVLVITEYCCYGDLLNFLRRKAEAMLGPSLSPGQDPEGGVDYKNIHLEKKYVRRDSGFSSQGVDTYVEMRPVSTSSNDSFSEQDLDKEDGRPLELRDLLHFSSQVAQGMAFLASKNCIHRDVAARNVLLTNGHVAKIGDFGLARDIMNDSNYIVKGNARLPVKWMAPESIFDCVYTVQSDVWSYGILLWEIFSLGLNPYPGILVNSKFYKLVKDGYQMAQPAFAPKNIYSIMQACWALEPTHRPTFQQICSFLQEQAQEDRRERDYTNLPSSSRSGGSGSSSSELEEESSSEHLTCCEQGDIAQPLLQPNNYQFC
# human Dual Specificity Protein Phosphatase 3 (DUSP3), DUSP3 (gene 1845), sequence (P51452 whole entry, looked up): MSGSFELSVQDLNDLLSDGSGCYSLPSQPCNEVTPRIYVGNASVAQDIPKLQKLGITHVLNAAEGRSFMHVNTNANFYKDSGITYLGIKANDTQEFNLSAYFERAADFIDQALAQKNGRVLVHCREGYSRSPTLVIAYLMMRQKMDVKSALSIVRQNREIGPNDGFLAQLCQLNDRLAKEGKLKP
# human Ephrin type-B Receptor 1 (EphB1), EPHB1 (gene 2047), sequence (P54762 whole entry, looked up): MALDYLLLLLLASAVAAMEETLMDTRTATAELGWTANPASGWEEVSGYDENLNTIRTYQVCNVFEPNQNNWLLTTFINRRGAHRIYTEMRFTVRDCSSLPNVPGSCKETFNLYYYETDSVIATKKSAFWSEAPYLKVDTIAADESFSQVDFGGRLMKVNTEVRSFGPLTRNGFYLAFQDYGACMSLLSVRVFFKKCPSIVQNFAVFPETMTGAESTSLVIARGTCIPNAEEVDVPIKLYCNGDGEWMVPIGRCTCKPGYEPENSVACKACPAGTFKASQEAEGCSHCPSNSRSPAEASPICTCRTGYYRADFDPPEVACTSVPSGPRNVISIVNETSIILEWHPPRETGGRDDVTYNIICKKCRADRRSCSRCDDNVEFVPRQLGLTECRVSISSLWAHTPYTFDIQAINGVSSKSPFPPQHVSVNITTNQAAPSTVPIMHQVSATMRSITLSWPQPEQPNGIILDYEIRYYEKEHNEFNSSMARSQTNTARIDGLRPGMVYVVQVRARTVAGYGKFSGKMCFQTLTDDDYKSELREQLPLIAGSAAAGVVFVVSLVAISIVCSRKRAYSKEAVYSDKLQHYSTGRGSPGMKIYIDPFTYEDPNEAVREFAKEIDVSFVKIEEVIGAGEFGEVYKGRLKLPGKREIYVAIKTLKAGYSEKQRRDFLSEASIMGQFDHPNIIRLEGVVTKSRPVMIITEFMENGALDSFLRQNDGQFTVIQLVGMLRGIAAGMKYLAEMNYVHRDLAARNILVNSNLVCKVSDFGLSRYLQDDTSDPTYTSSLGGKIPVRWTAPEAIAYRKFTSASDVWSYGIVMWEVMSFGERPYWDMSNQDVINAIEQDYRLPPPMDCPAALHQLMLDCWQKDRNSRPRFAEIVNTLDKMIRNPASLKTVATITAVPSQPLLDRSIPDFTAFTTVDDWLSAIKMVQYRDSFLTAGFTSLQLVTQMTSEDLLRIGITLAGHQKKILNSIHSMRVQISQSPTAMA
compound,measurement,setting,value
CCOC(=O)C(C)Oc1ccc(Oc2nc3ccc(Cl)cc3o2)cc1 (stereo unspecified),outcome,[1],inactive
same,outcome,[2],inactive
Oc1ccc(C(c2ccc(O)cc2)C(Cl)(Cl)Cl)cc1,AC50,[3],10.1 µM (active)
same,outcome,[1],inactive
COC(=O)c1cccc(C)c1S(=O)(=O)NC(=O)Nc1nc(OCC(F)(F)F)nc(N(C)C)n1,outcome,[4],inactive
same,outcome,[5],inactive
same,outcome,[6],inactive
CCN(CC)C(=O)c1cccc(C)c1,outcome,[2],inactive
CSC(=O)c1cccc2nnsc12,outcome,[7],inactive
CCOC(=O)NCCOc1ccc(Oc2ccccc2)cc1,outcome,[8],inactive
same,outcome,[9],inactive
CCNc1nc(N)nc(Cl)n1,AC50,[10],22.1 µM (active)
same,outcome,[11],inactive
CCCOC(=O)NCCCN(C)C,outcome,[1],inactive
COc1nc(C)nc(NC(=O)NS(=O)(=O)c2ccccc2OCCCl)n1,outcome,[12],inactive
c1ccc2[nH]c(-c3cscn3)nc2c1,AC50,[13],25 µM (active)
same,AC50,[10],19.8 µM (active)
same,outcome,[2],inactive
same,outcome,[9],inactive
same,outcome,[14],inactive
same,outcome,[15],inactive
same,AC50,[16],2.27 µM (active)
CCCCC(CC)CN1C(=O)C2C3C=CC(C3)C2C1=O (stereo unspecified),outcome,[17],inactive
CC(C)CCCCCCc1ccc(O)cc1,outcome,[12],inactive
same,outcome,[10],inactive
same,outcome,[14],inactive
same,outcome,[7],inactive
same,outcome,[15],inactive
CCCCOC(=O)[C@@H](C)Oc1ccc(Oc2ccc(C(F)(F)F)cn2)cc1,outcome,[12],inactive
same,outcome,[8],inactive
CC(C)(c1ccc(O)cc1)c1ccc(O)cc1,outcome,[5],inactive
same,AC50,[10],25.4 µM (active)
same,outcome,[2],inactive
same,outcome,[16],inactive
CCOC(=O)[C@H](C)Oc1ccc(Oc2nc3ccc(Cl)cc3o2)cc1,AC50,[11],3.18 µM (active)
O=C(c1ccc(O)cc1O)c1ccc(O)cc1O,AC50,[18],17 µM (active)
same,AC50,[10],17.3 µM (active)
same,AC50,[11],11.6 µM (active)
same,AC50,[9],25 µM (active)
same,AC50,[14],15.1 µM (active)
same,outcome,[7],inactive
same,AC50,[15],25 µM (active)
same,AC50,[19],19.3 µM (active)
same,AC50,[16],21 µM (active)
CC(=O)[C@H]1CC[C@H]2[C@@H]3CCC4=CC(=O)CC[C@]4(C)[C@H]3CC[C@]12C,outcome,[10],inactive
same,outcome,[15],inactive
CCCCOC(=O)C(C)Oc1ccc(Oc2ccc(C(F)(F)F)cn2)cc1 (stereo unspecified),outcome,[11],inactive
COC(=O)c1ccc(CNS(C)(=O)=O)cc1S(=O)(=O)NC(=O)Nc1nc(OC)cc(OC)n1,outcome,[7],inactive
S=C([S-])NCCNC(=S)[S-].[Mn+2],AC50,[3],15.1 µM (active)
same,AC50,[12],1.05 µM (active)
same,AC50,[17],0.606 µM (active)
same,outcome,[20],inactive
same,AC50,[18],11.4 µM (active)
same,outcome,[5],inactive
same,AC50,[13],3.93 µM (active)
same,AC50,[10],25 µM (active)
same,AC50,[11],5.51 µM (active)
same,outcome,[8],inactive
same,outcome,[6],inactive
same,outcome,[14],inactive
same,AC50,[15],0.306 µM (active)
